Here are results for eight molecules from PubChem BioAssay (NCI).

The panel holds about 83,000 compounds, 20% with a hit somewhere; the sample as a whole holds those more often.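 Plates (96-well) were seeded with cells, treated with compound at one concentration, and incubated for 48 hours before percent growth was determined.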 Unmarked numbers belong to inactive results. The source made the active and inactive calls. The calls were made as follows: active = growth percent below 10; inactive = the rest.

Test systems include DU-145 prostate; K-562 leukemia; MALME-3M melanoma; MDA-MB-231 breast; RXF 393 renal; SF-268 CNS; SF-295 CNS; SF-539 CNS; UACC-257 melanoma; M14 melanoma; HCT-15 colon; HT29 colon; SNB-75 CNS; SNB-19 CNS; U251 CNS; PC-3 prostate; SK-MEL-5 melanoma; UACC-62 melanoma; LOX IMVI melanoma; SK-MEL-28 melanoma.
Experiment in all cases: NCI-60 one-dose screen, 48 h (100 = growth as untreated, 0 = no growth, -100 = all killed)
Common to all, as to settings: 10 µM unless noted

In the case of `CCCCCN(CCCCC)CCCCCCCCN1CCCc2ccccc21`, the growth was 101% in the experiment with DU-145 prostate; 7.49% (active) in the experiment on K-562 leukemia; 99.2% with MALME-3M melanoma; 90.9% in the experiment with MDA-MB-231 breast; 115% with RXF 393 renal; 86.9% in the experiment with SF-268 CNS. Further, the growth was 80.1% in the experiment on SF-295 CNS; 107% in the experiment on SF-539 CNS; 95.2% in the experiment with UACC-257 melanoma; 89.8% with M14 melanoma; 89.7% in the experiment with HCT-15 colon; 25.6% in the experiment with HT29 colon. Also, the growth in the experiment on SNB-75 CNS is 76.6%; in the experiment with SNB-19 CNS, 102%; with U251 CNS it was 101%; in the experiment with PC-3 prostate, 79.5%; in the experiment with SK-MEL-5 melanoma, 100%; in the experiment on UACC-62 melanoma, 101%. In addition, the results for the growth in the experiment with LOX IMVI melanoma and in the experiment with SK-MEL-28 melanoma were 61.4% and 105%, respectively.
Turning to `O=C1/C(=C/c2cccc(OCc3ccccc3)c2)Oc2cc(OCCN3CCCCC3)ccc21`, the growth in the experiment on DU-145 prostate was 88.1%; in the experiment on K-562 leukemia, -37.8% (active); in the experiment with MALME-3M melanoma, 58.3%; with MDA-MB-231 breast, 71%; with RXF 393 renal, 68.6%; in the experiment with SF-268 CNS it was 81%. The growth was 95.5% in the experiment on SF-295 CNS; 68.1% with SF-539 CNS; 94.5% in the experiment with UACC-257 melanoma; 88.6% in the experiment with M14 melanoma; -37% (active) in the experiment on HCT-15 colon; 21% in the experiment on HT29 colon. For the same molecule, the growth in the experiment on SNB-75 CNS was 76%; with SNB-19 CNS, 83.9%; in the experiment on U251 CNS it was 61.1%; with PC-3 prostate, 47.1%; with SK-MEL-5 melanoma, 78.6%; in the experiment with UACC-62 melanoma, 77.8%. For the same molecule, the growth in the experiment on LOX IMVI melanoma was 32.1%; in the experiment on SK-MEL-28 melanoma, 76.6%.
Regarding `COc1ncc(-c2ccc3nccc(C#CCCCCC(=O)O)c3c2)cc1NS(=O)(=O)c1ccc(F)cc1F`, the growth was 40.9% in the experiment on DU-145 prostate; 78.6% in the experiment with K-562 leukemia; -21.4% (active) in the experiment on MALME-3M melanoma; 41.9% in the experiment with MDA-MB-231 breast; -20% (active) in the experiment on RXF 393 renal; 36.5% with SF-268 CNS. In addition, the growth with SF-295 CNS is 6.94% (active); in the experiment on SF-539 CNS, -9.14% (active); in the experiment on UACC-257 melanoma, -2.67% (active); in the experiment on M14 melanoma, 13.9%; in the experiment with HCT-15 colon, 27.7%; with HT29 colon it was 16.1%. Further, the growth was -12.5% (active) in the experiment with SNB-75 CNS; 31.1% in the experiment with SNB-19 CNS; 31.6% in the experiment on U251 CNS; 19.8% in the experiment on PC-3 prostate; 10.3% with SK-MEL-5 melanoma; -12.6% (active) in the experiment on UACC-62 melanoma. Also, the growth was 28.2% in the experiment with LOX IMVI melanoma and 7.69% (active) in the experiment on SK-MEL-28 melanoma.
In the case of `CCN(CCNc1ccc(C)c2sc3cc(Cl)ccc3c(=O)c12)CC(C)O` (stereo not given), the growth is 82.5% with DU-145 prostate; 3.01% (active) in the experiment on K-562 leukemia; 82.1% in the experiment on MALME-3M melanoma; -11.8% (active) in the experiment on MDA-MB-231 breast; -39.2% (active) in the experiment on RXF 393 renal; 82.8% in the experiment with SF-268 CNS. Also, the growth with SF-295 CNS is 97.3%; in the experiment on SF-539 CNS, 59.4%; in the experiment on UACC-257 melanoma, -61.1% (active); in the experiment with M14 melanoma, -50.5% (active); in the experiment on HCT-15 colon, -42.8% (active); in the experiment on HT29 colon, -28.5% (active). Besides, the growth was 66.5% in the experiment on SNB-75 CNS; 58.5% with SNB-19 CNS; 18% in the experiment with U251 CNS; 48.5% with PC-3 prostate; -98.1% (active) in the experiment on SK-MEL-5 melanoma; -70.3% (active) with UACC-62 melanoma. Also, the growth with LOX IMVI melanoma was -83.4% (active); in the experiment on SK-MEL-28 melanoma it was -64.5% (active).
For the molecule `CCOC(=O)Nc1ccc2c(c1)/C(=N\NC(=S)NC)c1ccccc1-2`, the growth was 88.9% with DU-145 prostate; 77.2% in the experiment with K-562 leukemia; 115% in the experiment with MALME-3M melanoma; 65% in the experiment with MDA-MB-231 breast; 7.59% (active) in the experiment with RXF 393 renal; 101% with SF-268 CNS. For the same molecule, the growth with SF-295 CNS is 46.8%; in the experiment on SF-539 CNS, 71.4%; in the experiment with UACC-257 melanoma, 107%; in the experiment on M14 melanoma, 78.2%; with HCT-15 colon, 66.7%; in the experiment on HT29 colon it was 88%. The growth in the experiment on SNB-75 CNS is 96.2%; in the experiment with SNB-19 CNS, 71.8%; in the experiment with U251 CNS, 62%; with PC-3 prostate it was 81.8%; in the experiment with SK-MEL-5 melanoma, 73.5%; in the experiment with UACC-62 melanoma, 71.9%. Also, the growth with LOX IMVI melanoma was 67.1%; in the experiment with SK-MEL-28 melanoma, 82.7%.
For the molecule `CCOC(=O)c1cc(C#N)n2ncc3ccccc3c12`, the growth with DU-145 prostate was 109%; in the experiment on K-562 leukemia, 95.1%; in the experiment on MALME-3M melanoma, 102%; in the experiment with MDA-MB-231 breast it was 98.6%; in the experiment on RXF 393 renal, 102%; in the experiment on SF-268 CNS, 101%. In addition, the growth is 103% with SF-295 CNS; 89% in the experiment on SF-539 CNS; -53.6% (active) in the experiment on UACC-257 melanoma; 93.2% with M14 melanoma; 94.3% in the experiment on HCT-15 colon; 98% in the experiment with HT29 colon. For the same molecule, the growth was 72.7% in the experiment with SNB-75 CNS; 91.8% in the experiment on SNB-19 CNS; 93.2% in the experiment with U251 CNS; 92.8% in the experiment with PC-3 prostate; 98% in the experiment with SK-MEL-5 melanoma; 91.7% in the experiment on UACC-62 melanoma. Moreover, the growth in the experiment with LOX IMVI melanoma is 95.6%; with SK-MEL-28 melanoma, 101%.
`CSc1cccc([N+](=O)[O-])c1`: the growth was 110% with DU-145 prostate; 96.6% with K-562 leukemia; 103% in the experiment with MALME-3M melanoma; 101% in the experiment on MDA-MB-231 breast; 99% in the experiment on RXF 393 renal; 110% with SF-268 CNS. Besides, the growth in the experiment with SF-295 CNS is 106%; with SF-539 CNS, 96.2%; with UACC-257 melanoma, 103%; in the experiment on M14 melanoma it was 102%; with HCT-15 colon, 100%; in the experiment on HT29 colon, 90.2%. In addition, the growth in the experiment on SNB-75 CNS was 115%; in the experiment with SNB-19 CNS it was 110%; with U251 CNS it was 109%; in the experiment on PC-3 prostate, 96.9%; in the experiment with SK-MEL-5 melanoma, 99.8%; in the experiment on UACC-62 melanoma, 98%. Moreover, the growth in the experiment with LOX IMVI melanoma was 92.5%; in the experiment with SK-MEL-28 melanoma it was 111%.
`Oc1ccc(N=Nc2nccs2)c(O)c1`: the growth was 64% in the experiment with DU-145 prostate; 44% with K-562 leukemia; 92.9% in the experiment with MALME-3M melanoma; 54.9% with MDA-MB-231 breast; 90% in the experiment with RXF 393 renal; 51.5% in the experiment on SF-268 CNS. Further, the growth in the experiment on SF-295 CNS was 40.3%; in the experiment on SF-539 CNS, 86.1%; in the experiment with UACC-257 melanoma, 99.5%; in the experiment with M14 melanoma it was 68%; in the experiment with HCT-15 colon, 28.6%; with HT29 colon, 51.5%. Also, the growth in the experiment on SNB-75 CNS was 92.7%; with SNB-19 CNS it was 90.8%; in the experiment on U251 CNS, 41.1%; in the experiment on PC-3 prostate it was 55.2%; in the experiment on SK-MEL-5 melanoma, 87.9%; in the experiment on UACC-62 melanoma, 44.3%. Moreover, the growth with LOX IMVI melanoma is 40%; in the experiment on SK-MEL-28 melanoma, 118%.
